Data taken from PubChem BioAssay (NCATS).
“And” between values parts separate entries of the source, which are not always exact repeats. Identical values can stand only once. Results filed as inconclusive are left out. A number with no mark means an inactive call. The source made the active and inactive calls. Calls come from the whole dose curve; as a rule, active = well fitted curve in the direction sought with a large enough effect; inconclusive = small, poorly fitted or top-dose-only effect, or another doubt; inactive = no such curve, though single readings can be large; an effect the other way counts as inactive or inconclusive.

What was measured:
[1] = Viability qHTS for spleen associated tyrosine kinase inhibitor (SYKi) naive MV4-11 cells (AID 1963823); note: nearly all actives have a fitted effect of over 40% in size
Summary of the method: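 In this viability screen, compounds acted on SYK inhibitor naive MV4-11 cells for three days (72 hr, 37 C). Remaining viable cells were measured by CellTiter-Glo luminescence following a 10 min room-temperature development.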

[2] = Viability qHTS for spleen associated tyrosine kinase inhibitor (SYKi) drug resistant MV4-11 cells (AID 1963824); note: nearly all actives have a fitted effect of over 35% in size
Summary of the method: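 CellTiter-Glo luminescence, read 10 min after reagent addition, reports viability after a 72 hr compound exposure. Cells are an MV4-11 line made resistant to SYK inhibition, seeded at 500 per well onto compound-containing plates.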

[3] = Cellular viability qHTS for adrenocortical cancer (ACC) cell line SW-13 (AID 1963989); settings: SW-13 ACC cells viability, CellTiter-Glo, 48 h; activity (max response): stronger effect = lower value; note: nearly all actives have a fitted effect of over 65% in size;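 for activity (max response): cells grown in serum-free medium with ITS supplement; % is set by controls: 0 for no effect and ±100 for the full control effect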
Summary of the method: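 Here, serum-free SW-13 cultures were dosed up to 46 uM. Following 48 h, ATP-dependent luminescence (CellTiter-Glo) reported viable cells, and logistic modeling produced IC50 values.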

[4] = Cellular viability qHTS for adrenocortical cancer (ACC) cell line NCI-H295R (AID 1963990); note: nearly all actives have a fitted effect of over 60% in size;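 for activity change, negative = viability loss: 0% = DMSO only wells and -100% = full killing with cytotoxic reference compound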
Summary of the method: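 Viability of NCI-H295R after 48 h of treatment (final up to 46 uM) measured through cellular ATP luminescence.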
Potency is the fitted concentration of half-maximal effect.

Row | SMILES | Potency [1] | Potency [2] | Potency [3] | Potency [4] | activity (max response) [3] | viability (% of control) [1] | viability, % of control [2] | activity change, negative = viability loss [4]
1 | C=CCNC1=C2C[C@@H](C)C[C@H](OC)[C@H](O)[C@@H](C)/C=C(\C)[C@H](OC(N)=O)[C@@H](OC)/C=C\C=C(/C)C(=O)NC(=CC1=O)C2=O | 0.59 µM (active) | 1.66 µM (active) | 3.55 µM (active) | 10 µM (active) |  |  |  | 
2 | C=CC(=O)Nc1ccc2ncnc(Nc3cccc(Br)c3)c2c1 | 2.59 µM (active) | 2.31 µM (active) | 1.26 µM (active) | 4.47 µM (active) |  |  |  | 
3 | C[N+]1(CC2COC(c3ccccc3)(C3CCCCC3)O2)CCCCC1 (stereo unspecified) | 13.3 µM (active) | 11.9 µM (active) |  | inactive | -27.2% |  |  | 
4 | CC(=O)O[C@]1(C(C)=O)CC[C@H]2[C@@H]3C[C@H](C)C4=CC(=O)CC[C@]4(C)[C@H]3CC[C@@]21C | 8.41 µM (active) and 13.2 µM (active) | 9.44 µM (active) and 13.2 µM (active) |  | inactive | -20.8% |  |  | 
5 | CCCCCCCCCCCCCCCCCCOCC(O)CO (stereo unspecified) | inactive | inactive |  | inactive | 15% |  |  | 
6 | NC(=S)N/N=C/c1cccnc1 | inactive | inactive |  | inactive | -1.7% |  |  | 
7 | CO[C@H]1/C=C\C=C(\C)C(=O)NC2=CC(=O)C(NCCN(C)C)=C(C[C@@H](C)C[C@H](OC)[C@H](O)[C@@H](C)/C=C(/C)[C@@H]1OC(N)=O)C2=O | 0.0332 µM (active) | 0.0833 µM (active) | 0.282 µM (active) | 2 µM (active) |  |  |  | 
8 | Cc1cccc(OCC(O)CNC(C)(C)C)c1C (stereo unspecified) | inactive | inactive |  | inactive | -1.22% |  |  | 
9 | CC(=O)Nc1ccc(OC(=O)c2ccccc2OC(C)=O)cc1 | inactive | inactive |  | inactive | 8.82% |  |  | 
10 | CC(C)(C)c1nnc(NS(=O)(=O)c2ccc(N)cc2)s1 | inactive | inactive |  | inactive | -5.75% |  |  | 
11 | CCCCNC(=O)NS(=O)(=O)c1ccc(C)cc1 | inactive | inactive |  | inactive | 2.87% |  |  | 
12 | NS(=O)(=O)c1cc2c(cc1C(F)(F)F)NCNS2(=O)=O | inactive | inactive |  | inactive | -4.83% |  |  | 
13 | CC(=O)Nc1ccc(CC(=O)O)cc1 | inactive | inactive |  | inactive | 4.33% |  |  | 
14 | CCC(=O)NC[C@H](Cc1ccc(OCCc2nc(-c3ccccc3)oc2C)cc1)N/C(C)=C\C(=O)c1ccc(C(F)(F)F)cc1 | 16.6 µM (active) | 11.8 µM (active) |  | inactive | -7.93% |  |  | 
15 | O=C1CCCc2c(O)cccc21 | inactive | inactive |  | inactive | -6.15% |  |  | 
16 | COC(C)(C)CCn1nc(Nc2c(C)cccc2C)c2cnc(Nc3ccc(OCCN4CCCC4)c(F)c3)nc21 | 731 nM (active) and 742 nM (active) | 1.03 µM (active) and 1.66 µM (active) | 2.82 µM (active) | 3.98 µM (active) |  |  |  | 
17 | Cc1cc(O)c(C)c(C)c1O | inactive | inactive |  | inactive | 6.25% |  |  | 
18 | Cc1ccccc1N=Nc1ccc(N=Nc2c(O)ccc3ccccc23)c(C)c1 | inactive | inactive |  | inactive | 15.2% |  |  | 
19 | C[C@@H](O)[C@@H]1NC(=O)[C@H](CCCCN)NC(=O)[C@@H](Cc2c[nH]c3ccccc23)NC(=O)[C@H](Cc2ccccc2)NC(=O)[C@@H](NC(=O)[C@H](N)Cc2ccccc2)CSSC[C@@H](C(=O)N[C@H](CO)[C@@H](C)O)NC1=O | inactive | inactive |  | inactive | -1.31% |  |  | 
20 | O=S(=O)(O)c1cc(I)c(O)c2ncccc12 | 0.015 µM (active) | inactive |  | inactive | 0.547% |  |  | 
21 | O=c1oc2c(C3OCCCO3)c(O)ccc2c2c1CNCC2 | 13.2 µM (active) | 11.8 µM (active) |  | inactive | 5.04% |  |  | 
22 | O=C(O)c1ccccc1C(=O)Nc1ccc(S(=O)(=O)Nc2nccs2)cc1 | inactive | inactive |  | inactive | -9.68% |  |  | 
23 | C/C=C(/C)C(=O)O[C@H]1C(C)=CC23C(=O)C(C=C(CO)[C@@H](O)[C@]12O)[C@H]1[C@@H](C[C@H]3C)C1(C)C (stereo partly specified) | 0.0166 µM (active) | 0.0083 µM (active) |  | inactive | -8.96% |  |  | 
24 | COc1cc(C(=O)N2CCCCCCC2)cc(OC)c1OC | inactive | inactive |  | inactive | 6.12% |  |  | 
25 | CN[C@@H]1[C@H](O)[C@H](NC)[C@H]2O[C@@]3(O)C(=O)C[C@@H](C)O[C@H]3O[C@@H]2[C@H]1O | inactive | inactive |  | inactive | 16.5% |  |  | 
26 | CO[C@@]12[C@H](COC(N)=O)C3=C(C(=O)C(C)=C(N)C3=O)N1C[C@@H]1N[C@@H]12 | 119 nM (active) and 118 nM (active) | 0.0742 µM (active) |  | inactive | 9.06% and -27.8% |  |  | 
27 | O=C(O)CCc1nc(-c2ccccc2)c(-c2ccccc2)o1 | inactive | inactive |  | inactive | -11.2% |  |  | 

Row | SMILES | Potency [1] | Potency [2] | Potency [3] | Potency [4] | activity (max response) [3] | viability (% of control) [1] | viability, % of control [2] | activity change, negative = viability loss [4]
28 | O=C(/C=C/c1ccc(/C=C/C(=O)Nc2ccc(C3=NCCN3)cc2)cc1)Nc1ccc(C2=NCCN2)cc1 |  |  |  |  | -13% | 73.8% [at 4.97 µM] | 91.6% [at 4.97 µM] | -22% [at 3.81 µM]
29 | Cc1cnc(NS(=O)(=O)c2ccc(N)cc2)nc1 | inactive | inactive |  | inactive | 9.12% |  |  | 
30 | Cc1onc(-c2c(Cl)cccc2Cl)c1C(=O)Cl | inactive | inactive |  | inactive | 17.1% |  |  | 
31 | CC(C)Nc1cccnc1N1CCN(C(=O)c2cc3cc(NS(C)(=O)=O)ccc3[nH]2)CC1 | inactive | inactive |  | inactive | -10.3% |  |  | 
32 | CNC[C@H](O)[C@@H](O)[C@H](O)[C@H](O)CO | inactive | inactive |  | inactive | 1.47% |  |  | 
33 | CNC(=O)[C@H](Cc1c[nH]c2ccccc12)NC(=O)[C@@H](CC(=O)NO)CC(C)C | 9.34 µM (active) | 10.5 µM (active) |  | inactive | -15.7% |  |  | 
34 | Nc1c2ccccc2nc2ccccc12 | 2.99 µM (active) | 3.76 µM (active) | 7.31 µM (active) | 7.31 µM (active) |  |  |  | 
35 | COc1ccc(CCN2CCC(Nc3nc4ccccc4n3Cc3ccc(F)cc3)CC2)cc1 | 4.22 µM (active) | 8.41 µM (active) | 20.6 µM (active) | 14.6 µM (active) |  |  |  | 
36 | COc1ccc(CNC(=O)Nc2ncc([N+](=O)[O-])s2)cc1 | 9.34 µM (active) | 13 µM (active) | 25.1 µM (active) | 28.2 µM (active) |  |  |  | 
37 | CC[C@@H]1[C@H](F)C(=O)N[C@@H]1COc1nccc2cc(C(N)=O)c(OC)cc12 | 11.8 µM (active) | 14.8 µM (active) |  | inactive | -21.5% |  |  | 
38 | O=S1(=O)OC(c2ccc(O)cc2)(c2ccc(O)cc2)c2ccccc21 | inactive | inactive |  | inactive | -5.64% |  |  | 
39 | COc1cc(N2CCC(N3CCN(C)CC3)CC2)ccc1Nc1ncc(Cl)c(Nc2ccccc2S(=O)(=O)C(C)C)n1 | 92 nM (active) and 148 nM (active) | 116 nM (active) and 209 nM (active) | 5.01 µM (active) | 1.12 µM (active) |  |  |  | 
40 | CC(C)(C)C(=O)NCCCC(=O)O | inactive | inactive |  | inactive | 7.9% |  |  | 
41 | N[C@@H]1CN(c2c(F)cc3c(=O)c(C(=O)O)cn([C@@H]4C[C@@H]4F)c3c2Cl)CC12CC2 | inactive | inactive |  | inactive | -10.4% |  |  | 
42 | Cc1cc(O)cc2c1[C@]1(C)CC[C@H]3C(C)(C)CCC[C@]3(C)[C@H]1C2 |  |  |  |  | -14% | 65.3% [at 4.97 µM] | 59.2% [at 4.97 µM] | -10.2% [at 3.81 µM]
43 | NS(=O)(=O)c1cc(-c2nn[nH]n2)c(NCc2cccs2)cc1Cl | inactive | inactive |  | inactive | 11.4% |  |  | 
44 | CCC1NC(=O)c2cc(S(N)(=O)=O)c(Cl)cc2N1 (stereo unspecified) | inactive | inactive |  | inactive | 11.8% |  |  | 
45 | C#C[C@]1(O)CC[C@H]2[C@@H]3[C@H](C)CC4=C(CCC(=O)C4)[C@H]3CC[C@@]21C | inactive | 18.6 µM (active) |  | inactive | -17.1% |  |  | 
46 | Cc1nc2cccc(N)c2c(=O)n1C1CCC(=O)NC1=O (stereo unspecified) | 0.209 µM (active) | inactive |  | inactive | 3.79% |  |  | 
47 | Nc1ccc(C(=O)OCC(O)CO)cc1 (stereo unspecified) | inactive | inactive |  | inactive | 13.4% |  |  | 
48 | Cc1cccn2c(=O)c(-c3nnn[nH]3)cnc12 | inactive | inactive |  | inactive | -1.53% |  |  | 
49 | C=CC(=O)Nc1cccc(Oc2nc(Nc3ccc(N4CCN(C)CC4)cc3)nc3ccsc23)c1 | 2.63 µM (active) | 3.32 µM (active) | 3.16 µM (active) | 5.01 µM (active) |  |  |  | 
50 | CO/N=C(\C(=O)O)c1csc(NC(=O)CCl)n1 | inactive | inactive |  | inactive | 13% |  |  | 
51 | CC1(C)S[C@@H]2[C@H](NC(=O)Cc3ccccc3)C(=O)N2[C@H]1C(=O)O (tested in a mixture with another compound) | inactive | inactive |  | inactive | 7.44% |  |  | 
52 | CN1[C@@H]2CC[C@H]1CC(NC(=O)n1c(=O)[nH]c3ccccc31)C2 (stereo partly specified) | inactive | inactive |  | inactive | 2.49% |  |  | 
53 | CCC1CCCCN1C(=O)n1ncc(C(O)(c2ccccc2)c2ccccc2)n1 (stereo unspecified) | 11.8 µM (active) | 5.25 µM (active) | 15.8 µM (active) | 28.2 µM (active) |  |  |  | 
54 | C[C@@H](O[C@H]1OCCN(Cc2n[nH]c(=O)[nH]2)[C@@H]1c1ccc(F)cc1)c1cc(C(F)(F)F)cc(C(F)(F)F)c1 | 16.6 µM (active) | 16.6 µM (active) | 22.4 µM (active) | 25.1 µM (active) |  |  |  | 
